Assay outcomes (PubChem)
A selection: hits, their analogues and other compounds. The true share with any hit is near 19%.
VP16 counter: inhibits Gal4-VP16 luciferase reporter, ROR gamma counter-screen. Potency, µM (top dose mostly 53.6 µM), for the others: top-dose activity, negative = inhibition, hits mostly inhibitors. Drosophila S2 Gal4-VP16 UAS-luciferase, luminescence, 20 h. AID 2546. 310,000 tested, 3.5% active;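 also: Gal4-VP16 expression switched on by copper sulfate through the metallothionein promoter; nearly all actives have a fitted effect of over 50% in size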
RORg inh: blocks mouse ROR gamma transcriptional activity; Potency, µM (highest dose often 53.6 µM), for inactives: top-dose activity change, negative = inhibition, usual class: inhibitors; Drosophila S2 Gal4-RORgamma UAS-luciferase reporter, 20 h; AID 2551; P51450; 310,000 tested, 5.4% active; also: nearly all actives have a fitted effect of over 60% in size
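In this cell-based reporter format, copper sulfate (700 uM final) drives Gal4–ROR gamma fusion expression from a metallothionein promoter in Drosophila Schneider cells; compounds preincubated 1 hr, reporter read after 20 hr at ambient temperature.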
TDP1 cell CPT: DT40-hTDP1 cell growth loss with CPT. chicken DT40 Tdp1-/-;hTDP1 cells + 20 nM CPT, ATP luminescence, 48 h. AID 686979. 420,000 tested, 12% active. Potency, µM (series often up to 46.2 µM), without a hit: at the top dose activity change, negative = growth inhibition, hits mostly inhibitors; also: nearly all actives have a fitted effect of over 55% in size
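Chicken DT40 Tdp1-/- cells complemented with human TDP1, 400 cells/well, exposed to compounds plus 20 nM camptothecin for at least 48 h at 37 C; viability read as ATP content by CellTiter-Glo luminescence.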
TDP1 inh: inhibitors of human tyrosyl-DNA phosphodiesterase TDP1; Q9NUW8; recombinant TDP1, AlphaScreen DNA substrate cleavage; Potency, µM (highest dose often 130 µM), without a hit: at the top dose activity change, negative = inhibition, usual class: inhibitors; 350,000 tested, 0.28% active; AID 485290; also: nearly all actives have a fitted effect of over 40% in size
Target sequence (Q9NUW8 whole entry, looked up): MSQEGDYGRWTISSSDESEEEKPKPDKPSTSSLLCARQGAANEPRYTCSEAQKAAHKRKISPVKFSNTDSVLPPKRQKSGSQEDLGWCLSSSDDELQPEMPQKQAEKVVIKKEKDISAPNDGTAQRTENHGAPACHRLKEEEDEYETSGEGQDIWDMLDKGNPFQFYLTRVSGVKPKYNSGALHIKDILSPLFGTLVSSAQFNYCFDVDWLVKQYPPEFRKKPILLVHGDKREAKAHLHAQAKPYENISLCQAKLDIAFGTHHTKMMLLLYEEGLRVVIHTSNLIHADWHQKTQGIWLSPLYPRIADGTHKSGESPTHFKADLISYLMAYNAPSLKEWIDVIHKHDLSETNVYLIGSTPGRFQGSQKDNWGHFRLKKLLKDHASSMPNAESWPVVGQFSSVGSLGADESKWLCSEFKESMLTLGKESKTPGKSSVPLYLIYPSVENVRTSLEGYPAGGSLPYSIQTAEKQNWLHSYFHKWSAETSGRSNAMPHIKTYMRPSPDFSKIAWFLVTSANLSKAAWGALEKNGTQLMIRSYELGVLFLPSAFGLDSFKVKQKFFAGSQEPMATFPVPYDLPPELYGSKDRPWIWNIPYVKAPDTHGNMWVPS
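Compounds were preincubated with Tdp1 (1 nM final) for 15 min at room temperature before substrate (15 nM final) started a 5 min reaction; beads (10 ug/ml final) were then added for 10 min before AlphaScreen detection.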
DT40 TDP1 no CPT: qHTS for Inhibitors of human tyrosyl-DNA phosphodiesterase 1 (TDP1): qHTS in cells in absence of CPT; DT40 Tdp1-/- hTDP1 cells, no CPT, ATP luminescence, 48 h; Potency, µM (highest dose often 46.2 µM), for the others: at the top dose activity change, negative = growth inhibition, hits mostly inhibitors; 420,000 tested, 15% active; AID 686978, 2013; also: nearly all actives have a fitted effect of over 55% in size
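Chicken DT40 Tdp1-/- cells complemented with human TDP1, screened without camptothecin (DMSO vehicle only), 400 cells/well. Compounds pin-transferred, cells incubated at 37 °C for at least 48 hr. Growth read as ATP-dependent luminescence (CellTiter-Glo, 30 min at RT).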
Active calls of the source: *; ? = inconclusive; / = no result given; [ ] = another dose, or the depositor's remark. Calls follow the shape of the dose curve; as a rule, active = well fitted curve in the direction sought with a large enough effect; inconclusive = small, poorly fitted or top-dose-only effect, or another doubt; inactive = no such curve, though single readings can be large; an effect the other way counts as inactive or inconclusive. % is scaled to controls: 0 for no effect and ±100 for the full control effect; potency is read from the fitted curve at half-maximal effect.

SMILES	VP16 counter	RORg inh	TDP1 cell CPT	TDP1 inh	DT40 TDP1 no CPT
CC(=O)c1nn(-c2ccccc2)cc1C(=O)c1ccc(C)cc1	/	/	?	/	23µM*
COc1ccccc1OCC(=O)Nc1cccc(N(C)S(C)(=O)=O)c1	5%	?	0%	5%	-18%
COc1ccc(C2CN=NC23CCCc2ccccc2C3=O)cc1 (stereo not drawn)	10%	?	?	2%	23µM*
CCOC(=O)N1CCN(c2ncnc3scc(-c4ccccc4)c23)CC1	4%	22%	15µM*	/	8.2µM*
S=C(Nc1ccccc1)N1N=CCC1c1ccccc1 (stereo not drawn)	7.9µM*	?	12%	-2%	-8%
Cc1ccc(CNC(=O)CSc2nc(=O)n(Cc3ccco3)c3c2CCC3)cc1	/	/	-27%	5%	?
COc1ccccc1NC1=C(Cl)C(=O)N(c2ccccc2)C1=O	12%	?	7%	6%	3%
Cc1ccc(/C=C/c2onc(C)c2S(=O)(=O)N2CCC(C(=O)N3CCN(c4cccc(C)c4)C(C)C3)CC2)cc1 (stereo not drawn)	/	/	21µM*	8%	12µM*
COc1ccc(CNCC(O)COc2cccc3c2OC(C)(C)C3)cc1 (stereo not drawn)	10µM*	-12%	9.2µM*	2%	8.2µM*
CCC(CO)Oc1cc(NCc2ccccc2C(F)(F)F)c2ncn(C(C)C)c2c1 (stereo not drawn)	/	/	23µM*	10%	16µM*
CN(C)Cc1ccccc1-c1nc(N(C)C)c2ccccc2n1	?	-23%	12µM*	/	?
CN1CCc2c(sc3c2C(=O)NC(c2ccc(OC(=O)c4ccc(Cl)cc4)cc2)N3)C1 (stereo not drawn)	/	/	?	1%[12.3 µM]	?
CC1=C(C(=O)N(C)C)CC(CC(=O)NCC2CCCCC2)C(=O)N1Cc1ccc(C(C)(C)C)cc1 (stereo not drawn)	/	/	?	/	16µM*
COCCN1C(=O)c2[nH]nc(-c3cc(C)ccc3O)c2C1c1ccc(C(C)C)cc1 (stereo not drawn)	/	/	?	10%	?
CN1C(=O)N(CC(=O)Nc2cccc(S(=O)(=O)N(C)c3ccccc3)c2)C(=O)C12CCCCC2	/	/	?	0%	21µM*
Cc1nnsc1C(=O)N1CCC(C(=O)c2ccccc2)CC1	1%	6%	5%	1%	2%
Cc1ccc(NC(=O)CN(C)C(=O)c2ccc(NC(=O)CC3SC(N4CCCC4)=NC3=O)cc2)cc1 (stereo not drawn)	/	/	-6%	/	-3%
O=C(c1cnc(N2CCN(c3ncccn3)CC2)c2ccccc12)N1CCN(c2ncccn2)CC1	-8%	38%	15µM*	0%	15µM*
Clc1ccc(Nc2nc(-c3ccncc3)cs2)cc1	/	/	-20%	/	4%
Cn1c(SCC(=O)NCc2ccc(F)cc2)nc2c([nH]c3ccccc32)c1=O	0%	-3%	/	4%	/
CC1=C(C(=O)NCc2cccc(Br)c2)C2(CCCCC2)OC1=O	/	/	15µM*	1%	23µM*
Cc1cccc(CNc2cc(-c3cccc(C#N)c3)ncn2)c1	13µM*	-24%	21µM*	-4%	4.6µM*
CCC(CO)Oc1cc(NCc2ccccc2OC)c2ncn(C(C)C)c2c1 (stereo not drawn)	/	/	?	8%	?
Cc1ccsc1C(=O)NCC(=O)OCc1ccccc1	?	7%	-20%	0%	8%
Cc1ccc(Cl)cc1NC(=O)Nc1cccs1	-13%	14µM*	-25%	-3%	21µM*
SMILES	VP16 counter	RORg inh	TDP1 cell CPT	TDP1 inh	DT40 TDP1 no CPT
Cc1cc(S(=O)(=O)NCc2ccccc2)ccc1OCC(=O)NCc1cccnc1	5%	7%	4%	9%	-12%
CC(C)(C)c1ccc(S(=O)(=O)NNC(=O)c2cc3ccccc3[nH]2)cc1	?	?	?	3%	?
COc1cc2cc(CCOC(=O)c3ccc(F)cc3)oc(=O)c2cc1OC	/	/	-16%	0%	-2%
C=CC[C@@H](CC(=O)N[C@@H](CO)Cc1ccccc1)C(=O)N[C@H](COC(=O)[C@@H](CC=C)Cc1ccc(F)cc1)C(C)(C)C	/	/	16µM*	2%	-80%
CC(NN)c1ccccc1 (stereo not drawn)	/	/	-7%	/	-11%
C=CCN1c2ccccc2[C@]23C[C@@H](C(=O)OC)N(S(=O)(=O)c4ccc(C#N)cc4)C2=NC(C(=O)OC)=C(C(=O)OC)[C@H]13	/	/	/	14%[12.3 µM]	/
CCCN(CCC)C(=O)Cn1c(=O)n(-c2ccc(OC)cc2)c(=O)c2ccc(C(=O)NCc3ccc(C)cc3)cc21	/	/	?	2%	16µM*
O=C(NCc1cccc(Cl)c1)c1cccc(OC2CCN(C(=O)C3CC3)CC2)c1	-26%	?	29µM*	2%	21µM*
Cc1ccsc1/C=N/n1c(C2CCCCC2)n[nH]c1=S	3.2µM*	2.5µM*	-11%	-2%	-35%
N#Cc1ccc(CN2CCC3(CC2)CCN(C(=O)c2cccc(F)c2)CC3)cc1	-1%	-13%	?	/	?
CN(c1ccccc1)S(=O)(=O)c1cccc(NC(=O)CSc2n[nH]c(N)n2)c1	7.1µM*	?	9.2µM*	/	9.2µM*
Cc1cc(C)cc(C(=O)Nc2nc3ccccc3[nH]2)c1	10µM*	6.3µM*	?	/	23µM*
CC(NC(=O)Cc1ccccc1[N+](=O)[O-])c1ccccc1 (stereo not drawn)	2%	25%	/	3%	/
O=C1COc2ccc(C(=O)CSc3nc4ccccc4c(=O)n3-c3ccc(Cl)c(Cl)c3)cc2N1	6%	-29%	23µM*	5%	?
CC1(Cc2ccc3c(c2)OCO3)C(=O)Nc2c(Cl)ccc(Cl)c21 (stereo not drawn)	/	/	?	/	23µM*
CC(C)c1cc(C(=O)NNC(=S)NC2CCCCC2)cs1	?	?	-23%	3%	-7%
Cc1nc(C)c(-c2ccc(SCC(=O)Nc3ccc(F)c(F)c3)nn2)s1	/	/	13µM*	0%	9.2µM*
C(=N\Nc1nc2ccccc2[nH]1)/c1c[nH]c2ccccc12	10µM*	3.5µM*	?	8%	16µM*
CCS(=O)(=O)N1CCN(S(=O)(=O)c2ccc3c(c2)OCCO3)CC1	-11%	-41%	-10%	23%	-12%
